Activity calls are given as the source filed them. How the source made its calls: active means hit-call score of the fitted dose curve at least 0.9, where 1 is the maximum; inactive means score below 0.9.
Columns and labels:
[1] = ATG_CRE_CIS: Attagene CIS-FACTORIAL HepG2 Assay for human cAMP Responsive Element (CRE) binding protein 3 (AID 2282926); details: HepG2 CRE cis-reporter, Attagene multiplexed mRNA; actives raise or lower the signal
Summary of the method: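 Human liver HepG2, transient MRTU transfection, 24 h compound exposure. Total RNA → oligo(dT) RT → PCR → 6-FAM primer extension → HpaI cut → CE. Activity called both directions vs DMSO.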

[2] = target: CCAAT/enhancer-binding protein beta (Homo sapiens) (UniProt P17676); assay: ATG_C_EBP_CIS: Attagene CIS-FACTORIAL HepG2 Assay for human CCAAT/Enhancer Binding Protein (C/EBP) beta (AID 2282927); details: HepG2 Attagene cis-factorial transcription factor reporter; actives raise or lower the signal
Summary of the method: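 Endogenous transcription factor activity in human liver HepG2 cells is inferred from induction of a CEBPB-linked reporter mRNA. Exposure lasts 24 h; activity is fitted in both directions relative to DMSO.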

[3] = ATG_CMV_CIS: Attagene CIS-FACTORIAL HepG2 Assay for human CMV (Internal Marker) (AID 2282928); details: HepG2 CMV promoter reporter, transcription factor profiling; actives raise or lower the signal;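 further: endpoint acts as a background internal control marker rather than a target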
Summary of the method: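 HepG2 cells transiently transfected with multiple cis-regulated reporter units; 24 h compound exposure. Reporter mRNA quantified by RT-PCR, 6-FAM primer-extension labeling, HpaI digestion and capillary electrophoresis; bidirectional fitting against DMSO baseline.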

[4] = ATG_DR4_LXR_CIS: Attagene CIS-FACTORIAL HepG2 Assay for human Liver X Receptor (LXR), DR4 submotif (AID 2282929); details: HepG2 Attagene DR4 cis-reporter, mRNA transcription; actives raise or lower the signal
Summary of the method: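 Endogenous factor activity at a DR4 cis-element is read as reporter mRNA in transiently transfected HepG2 cells. Exposure lasts 24 h; transcripts are amplified, fluorescently labelled and sized by capillary electrophoresis, with DMSO as baseline.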

[5] = target: Aryl hydrocarbon receptor (Homo sapiens) (UniProt P35869); assay: ATG_Ahr_CIS: Attagene CIS-FACTORIAL HepG2 Assay for human Aryl Hydrocarbon Receptor (Ahr) (AID 2282930); details: HepG2 AhR cis-factorial reporter transcription; actives raise or lower the signal
Summary of the method: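 Transient MRTU transfection of HepG2 → 24 h compound exposure → total RNA, oligo(dT) RT → PCR, 6-FAM extension, HpaI cut → CE fluorescence. DMSO = baseline; bidirectional curve fit.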

[6] = ATG_AP_1_CIS: Attagene CIS-FACTORIAL HepG2 Assay for human Activator Protein 1 (AP-1) (AID 2282931); details: HepG2 Attagene cis-factorial AP-1 reporter mRNA; actives raise or lower the signal
Summary of the method: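 Fluorescence of labelled PCR fragments separated by capillary electrophoresis gives reporter mRNA levels. HepG2 with transfected cis-regulated reporter units, 24 h exposure; DMSO serves as baseline for bidirectional curve fits.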

[7] = ATG_AP_2_CIS: Attagene CIS-FACTORIAL HepG2 Assay for human Activator Protein 2 (AP-2) (AID 2282932); details: HepG2 AP-2 cis-reporter, Attagene transcription factor profiling; actives raise or lower the signal
Summary of the method: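 HepG2, transient MRTU transfection, cis-regulated reporters; 24 h compound exposure; RNA isolated, RT-PCR, 6-FAM labelling, HpaI digest, CE fluorescence. DMSO = negative control/baseline, bidirectional fit.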

[8] = ATG_BRE_CIS: Attagene CIS-FACTORIAL HepG2 Assay for human Bone Morphogenetic Protein (BMP) Response Element (BRE) (AID 2282933); details: HepG2 BMP response element reporter, Attagene transcription factor profiling; actives raise or lower the signal
Summary of the method: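 After a 24 h chemical treatment, transiently transfected HepG2 cells were lysed for RNA; reporter transcripts were quantified by fluorescent RT-PCR and capillary electrophoresis, normalised to DMSO.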

[9] = target: Transcription factor E2F1 (Homo sapiens) (UniProt Q01094); assay: ATG_E2F_CIS: Attagene CIS-FACTORIAL HepG2 Assay for human E2F Transcription Factor 1 (AID 2282935); details: HepG2 Attagene cis-reporter, E2F reporter RNA transcripts; actives raise or lower the signal
Summary of the method: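 Cis-element reporter mRNA induction in transiently transfected HepG2, 24 h exposure. Activity fitted in both directions relative to DMSO negative control.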

[10] = ATG_E_Box_CIS: Attagene CIS-FACTORIAL HepG2 Assay for human Enhancer Box (E-box) (AID 2282936); details: HepG2 E-box cis-reporter transcription, actives raise or lower the signal
Summary of the method: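 Cells: HepG2 (human liver), transient MRTU transfection. Exposure 24 h. RNA → oligo(dT) RT → PCR → 6-FAM label → HpaI → CE. Activity fitted both directions relative to DMSO.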

[11] = ATG_M_61_CIS: Attagene CIS-FACTORIAL HepG2 Assay for M61 Transcription Factor (Internal Marker) (AID 2282937); details: HepG2 Attagene CIS-FACTORIAL M61 internal marker reporter; actives raise or lower the signal
Summary of the method: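 This endpoint serves as an internal background control within a multiplexed HepG2 cis-reporter panel. Cells are exposed for 24 h; reporter mRNA is amplified, fluorescently labelled and sized by capillary electrophoresis, with DMSO as negative control.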

[12] = ATG_EGR_CIS: Attagene CIS-FACTORIAL HepG2 Assay for human Early Growth Response 1 (EGR1) (AID 2282938); details: HepG2 Attagene CIS-FACTORIAL EGR reporter mRNA; actives raise or lower the signal
Summary of the method: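 HepG2, transient MRTU transfection (cis promoters), 24 h compound. RNA → RT (oligo-dT) → PCR → 6-FAM labelling → HpaI cut → CE fluorescence. Bidirectional fit, DMSO baseline.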

[13] = ATG_M_19_CIS: Attagene CIS-FACTORIAL HepG2 Assay for M19 Transcription Factor (Internal Marker) (AID 2282939); details: HepG2 Attagene CIS-FACTORIAL M19 internal marker reporter; actives raise or lower the signal
Summary of the method: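 In this multiplexed cell assay, transiently transfected HepG2 reporter units report endogenous transcription-factor activity; after 24 hours of treatment, labelled reporter cDNA fragments are quantified by capillary electrophoresis and fitted bidirectionally against DMSO.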

[14] = ATG_ERE_CIS: Attagene CIS-FACTORIAL HepG2 Assay for Estrogen Response Element (ERE) (AID 2282940); details: HepG2 ERE cis-reporter, Attagene RNA transcript; actives raise or lower the signal
Summary of the method: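 Measuring endogenous transcription factor output, the assay doses transfected HepG2 cells for 24 hours and quantifies reporter transcripts by fluorescent RT-PCR and capillary electrophoresis, with DMSO as baseline.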

[15] = ATG_Ets_CIS: Attagene CIS-FACTORIAL HepG2 Assay for human Erythroblast Transformation Specific (ETS) (AID 2282941); details: HepG2 ETS cis-reporter transcription, actives raise or lower the signal
Summary of the method: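 HepG2 cells transiently transfected with cis-promoter reporter transcription units were dosed for 24 h; reporter mRNA was measured by RT-PCR, 6-FAM primer extension, HpaI digestion and capillary electrophoresis, with bidirectional fitting against DMSO baseline.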

[16] = target: Hepatocyte nuclear factor 3-beta (Homo sapiens) (UniProt Q9Y261); assay: ATG_FoxA2_CIS: Attagene CIS-FACTORIAL HepG2 Assay for human Forkhead box A2 (FOXA2) (AID 2282942); details: HepG2 cis-reporter transcription factor activity, 24 h; actives raise or lower the signal
Summary of the method: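 Cells: HepG2, transient multiplex reporter transfection. Exposure 24 h. Detection: reporter-specific RT-PCR, fluorescent labelling, restriction digest, capillary electrophoresis. Analysis: bidirectional curve fit, DMSO as negative control.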

[17] = ATG_FoxO_CIS: Attagene CIS-FACTORIAL HepG2 Assay for human Forkhead box O (FoxO) (AID 2282943); details: HepG2 Attagene cis-reporter, FoxO element, mRNA; actives raise or lower the signal
Summary of the method: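 HepG2, transient MRTU transfection (cis element, endogenous TFs). Dose 24 h. TriZol RNA → oligo(dT) RT → PCR → 6-FAM primer extension → HpaI cut → CE. Gain/loss vs DMSO.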

[18] = ATG_GATA_CIS: Attagene CIS-FACTORIAL HepG2 Assay for human GATA Binding Protein (AID 2282944); details: HepG2 GATA cis-element reporter, Attagene multiplex mRNA; actives raise or lower the signal
Summary of the method: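 Measures endogenous transcription factor-driven reporter mRNA in HepG2 cells transiently carrying cis-regulated constructs. 24 h dosing; RNA via oligo(dT) reverse transcription, PCR, HpaI digestion, capillary electrophoresis; fitted relative to DMSO.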

[19] = ATG_GLI_CIS: Attagene CIS-FACTORIAL HepG2 Assay for human Zinc Finger Protein GLI1 (AID 2282945); details: HepG2, Attagene cis-factorial reporter mRNA, GLI element; actives raise or lower the signal
Summary of the method: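 Bidirectional curve fits relative to DMSO, using reporter mRNA levels from RT-PCR plus capillary electrophoresis. Cells were HepG2 transiently carrying cis-regulated reporter constructs, harvested 24 h after dosing.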

[20] = target: Retinoic acid receptor alpha (Homo sapiens) (UniProt P10276); assay: ATG_DR5_RAR_CIS: Attagene CIS-FACTORIAL HepG2 Assay for human Retinoic Acid Receptor Alpha (RARE), DR5 submotif (AID 2282934); details: HepG2 Attagene cis-factorial RARE DR5 reporter, mRNA; actives raise or lower the signal
Summary of the method: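 Transient MRTU transfection of HepG2; 24 h compound treatment; TriZol RNA, oligo(dT) RT, PCR, FAM labelling, capillary electrophoresis. Bidirectional fit vs DMSO. Endogenous TF activity at DR5 RARE.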

Measured: AC50

Sequence of Hepatocyte nuclear factor 3-beta (Homo sapiens) (Q9Y261 whole entry, looked up): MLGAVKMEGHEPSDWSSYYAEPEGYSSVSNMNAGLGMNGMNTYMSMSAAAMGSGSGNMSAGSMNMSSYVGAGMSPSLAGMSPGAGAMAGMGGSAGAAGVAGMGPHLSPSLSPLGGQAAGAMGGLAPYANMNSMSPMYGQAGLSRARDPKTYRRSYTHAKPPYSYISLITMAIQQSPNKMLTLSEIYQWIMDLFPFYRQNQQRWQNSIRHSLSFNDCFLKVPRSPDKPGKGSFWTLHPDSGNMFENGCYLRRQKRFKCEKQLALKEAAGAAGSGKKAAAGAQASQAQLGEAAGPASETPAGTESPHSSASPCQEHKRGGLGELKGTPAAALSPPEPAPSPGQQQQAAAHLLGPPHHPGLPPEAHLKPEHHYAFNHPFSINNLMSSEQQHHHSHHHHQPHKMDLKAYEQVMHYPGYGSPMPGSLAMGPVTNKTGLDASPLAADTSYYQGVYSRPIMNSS
Sequence of Aryl hydrocarbon receptor (Homo sapiens) (P35869 whole entry, looked up): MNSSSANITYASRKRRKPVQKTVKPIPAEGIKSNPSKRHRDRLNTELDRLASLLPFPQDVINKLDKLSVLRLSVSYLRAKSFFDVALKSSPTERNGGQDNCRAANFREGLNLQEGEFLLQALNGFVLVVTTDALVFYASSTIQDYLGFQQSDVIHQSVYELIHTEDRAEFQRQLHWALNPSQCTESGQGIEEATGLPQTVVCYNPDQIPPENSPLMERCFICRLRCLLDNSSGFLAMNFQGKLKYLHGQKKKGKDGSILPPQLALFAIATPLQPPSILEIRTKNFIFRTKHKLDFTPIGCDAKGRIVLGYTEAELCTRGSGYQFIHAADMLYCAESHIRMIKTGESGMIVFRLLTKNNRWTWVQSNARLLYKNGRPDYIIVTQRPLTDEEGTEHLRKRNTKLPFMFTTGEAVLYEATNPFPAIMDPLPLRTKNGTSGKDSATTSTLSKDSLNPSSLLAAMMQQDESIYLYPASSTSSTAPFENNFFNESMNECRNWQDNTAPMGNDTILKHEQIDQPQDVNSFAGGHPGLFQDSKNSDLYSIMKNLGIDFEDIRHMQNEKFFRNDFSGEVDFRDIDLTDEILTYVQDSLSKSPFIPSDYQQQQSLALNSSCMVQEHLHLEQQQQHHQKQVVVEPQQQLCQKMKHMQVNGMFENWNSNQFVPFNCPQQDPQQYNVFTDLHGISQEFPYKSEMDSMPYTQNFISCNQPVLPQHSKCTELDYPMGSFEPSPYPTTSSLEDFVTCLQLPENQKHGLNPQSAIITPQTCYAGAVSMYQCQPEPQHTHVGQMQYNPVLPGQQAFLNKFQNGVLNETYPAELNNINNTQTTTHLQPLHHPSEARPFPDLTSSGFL
Sequence of CCAAT/enhancer-binding protein beta (Homo sapiens) (P17676 whole entry, looked up): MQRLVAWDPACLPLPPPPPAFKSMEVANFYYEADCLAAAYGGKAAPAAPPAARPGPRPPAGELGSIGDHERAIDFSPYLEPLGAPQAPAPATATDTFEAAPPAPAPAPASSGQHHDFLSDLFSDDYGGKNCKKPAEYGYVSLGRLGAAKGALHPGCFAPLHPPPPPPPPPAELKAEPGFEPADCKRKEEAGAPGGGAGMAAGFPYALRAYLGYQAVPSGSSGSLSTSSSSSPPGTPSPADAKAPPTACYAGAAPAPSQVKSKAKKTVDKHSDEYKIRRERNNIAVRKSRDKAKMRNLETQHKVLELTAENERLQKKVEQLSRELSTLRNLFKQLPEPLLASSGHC
Sequence of Transcription factor E2F1 (Homo sapiens) (Q01094 whole entry, looked up): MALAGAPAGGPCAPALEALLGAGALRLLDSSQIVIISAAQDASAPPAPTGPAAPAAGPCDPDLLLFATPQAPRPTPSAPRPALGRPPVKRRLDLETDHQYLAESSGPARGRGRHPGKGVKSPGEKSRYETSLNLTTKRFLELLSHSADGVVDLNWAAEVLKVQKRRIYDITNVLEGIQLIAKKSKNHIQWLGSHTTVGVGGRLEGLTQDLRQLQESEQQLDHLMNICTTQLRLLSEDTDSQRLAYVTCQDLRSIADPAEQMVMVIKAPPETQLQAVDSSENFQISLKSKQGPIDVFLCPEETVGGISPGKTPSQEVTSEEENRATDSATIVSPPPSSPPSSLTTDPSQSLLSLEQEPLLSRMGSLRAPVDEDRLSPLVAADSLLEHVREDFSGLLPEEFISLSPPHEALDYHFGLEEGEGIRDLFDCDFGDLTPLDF
Sequence of Retinoic acid receptor alpha (Homo sapiens) (P10276 whole entry, looked up): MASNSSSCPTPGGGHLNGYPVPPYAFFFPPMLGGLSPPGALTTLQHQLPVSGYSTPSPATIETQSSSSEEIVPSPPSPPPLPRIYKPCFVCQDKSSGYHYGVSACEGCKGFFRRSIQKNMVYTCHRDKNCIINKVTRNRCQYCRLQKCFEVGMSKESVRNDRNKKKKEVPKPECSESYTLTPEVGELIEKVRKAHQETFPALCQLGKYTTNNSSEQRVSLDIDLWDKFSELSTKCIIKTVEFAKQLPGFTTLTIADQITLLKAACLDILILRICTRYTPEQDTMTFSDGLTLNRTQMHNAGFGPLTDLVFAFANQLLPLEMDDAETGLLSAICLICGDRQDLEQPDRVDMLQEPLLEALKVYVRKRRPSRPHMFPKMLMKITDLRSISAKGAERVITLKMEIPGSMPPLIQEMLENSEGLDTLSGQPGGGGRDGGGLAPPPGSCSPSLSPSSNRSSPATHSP

CCC[CH2][Sn]([Cl])([Cl])[Cl]
not listed: [20]
inactive: all other assays above

O=C(Cl)c1ccc(Cl)cc1
not listed: [11] | [14] | [19]
inactive: all other assays above

O=C(Nc1ccc2[nH]ccc2c1)c1cc2cc(F)ccc2n1Cc1cccc(F)c1
active: [2] 20.3 µM | [3] 11 µM | [4] 7.44 µM | [6] 7.29 µM | [10] 19.2 µM | [12] 11 µM
not listed: [13]
inactive: all other assays above

NNC(=S)NN
not listed: [20]
inactive: all other assays above

CN(CCCC(=O)c1cccnc1)N=O
not listed: [13] | [14] | [20]
inactive: all other assays above

COP(=S)(OC)Oc1ccc(S(=O)(=O)N(C)C)cc1
not listed: [11]
inactive: all other assays above

COc1ccc(C=O)cc1OC
active: [14] 15.2 µM
not listed: [13]
inactive: all other assays above

CC(=[OH+])/C=C(/C)[O-].CC(=[OH+])/C=C(/C)[O-].CC(=[OH+])/C=C(/C)[O-].[Fe]
not listed: [14] | [20]
inactive: all other assays above

COP(=O)(OC)OC
not listed: [20]
inactive: all other assays above

Cl/C=C/Cl
not listed: [11] | [14]
inactive: all other assays above

CCCCOCCOC(C)=O
not listed: [14] | [20]
inactive: all other assays above

Oc1c(I)cc(I)cc1I
active: [3] 49.3 µM | [5] 34.5 µM | [7] 63.7 µM | [8] 43.2 µM | [10] 4.99 µM | [12] 71.1 µM | [17] 100 µM | [19] 149 µM
not listed: [11]
inactive: all other assays above

ClCc1ccccn1
active: [1] 67.5 µM | [5] 76 µM
not listed: [14] | [20]
inactive: all other assays above

C[C@H]1CCCC(=O)CCC/C=C/c2cc(O)cc(O)c2C(=O)O1
active: [3] 31.1 µM | [5] 22.5 µM | [8] 64.5 µM | [12] 10.2 µM | [15] 7.35 µM | [17] 10.3 µM
not listed: [13] | [14] | [20]
inactive: all other assays above

COc1cc(OC)nc(NC(=O)NS(=O)(=O)c2ncccc2C(=O)N(C)C)n1
not listed: [20]
inactive: all other assays above

Reference: PubChem BioAssay (EPA / NIEHS)
